# Reference: the supplement of paper PMC3334620
# In all, about 33,000 sequences were measured (“E-score (-0.5 to 0.5)”: median about -0.035, highest 2% from about 0.35 on). What follows is part of a selection rich in the highest values, with near analogues and random picks from the rest.
# Molecular target: T1, Pdr3 (UniProt P33200)
# T1 sequence: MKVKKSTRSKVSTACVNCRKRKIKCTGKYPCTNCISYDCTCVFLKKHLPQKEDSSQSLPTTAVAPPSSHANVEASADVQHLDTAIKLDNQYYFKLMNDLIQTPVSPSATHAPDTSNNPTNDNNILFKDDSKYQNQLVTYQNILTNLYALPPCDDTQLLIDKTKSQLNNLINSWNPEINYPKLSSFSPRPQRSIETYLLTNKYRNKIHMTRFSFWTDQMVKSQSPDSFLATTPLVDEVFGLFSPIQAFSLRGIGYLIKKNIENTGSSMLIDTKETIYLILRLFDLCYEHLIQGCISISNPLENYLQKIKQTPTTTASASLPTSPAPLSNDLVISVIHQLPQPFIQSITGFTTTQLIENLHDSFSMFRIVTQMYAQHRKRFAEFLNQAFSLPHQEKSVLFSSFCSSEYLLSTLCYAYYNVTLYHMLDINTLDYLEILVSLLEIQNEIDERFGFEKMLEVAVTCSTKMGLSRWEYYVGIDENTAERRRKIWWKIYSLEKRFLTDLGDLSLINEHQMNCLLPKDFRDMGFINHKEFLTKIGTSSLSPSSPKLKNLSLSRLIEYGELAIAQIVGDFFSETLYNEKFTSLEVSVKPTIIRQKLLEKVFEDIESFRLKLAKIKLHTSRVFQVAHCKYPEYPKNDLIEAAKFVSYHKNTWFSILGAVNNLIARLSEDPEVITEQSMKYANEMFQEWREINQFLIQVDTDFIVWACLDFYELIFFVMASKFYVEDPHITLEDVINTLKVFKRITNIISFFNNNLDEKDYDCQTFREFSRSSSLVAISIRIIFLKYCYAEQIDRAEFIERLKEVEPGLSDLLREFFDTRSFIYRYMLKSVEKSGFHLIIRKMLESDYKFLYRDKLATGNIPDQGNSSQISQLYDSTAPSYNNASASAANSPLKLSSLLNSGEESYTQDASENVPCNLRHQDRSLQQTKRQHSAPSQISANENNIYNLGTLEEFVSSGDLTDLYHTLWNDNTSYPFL
# Test: PBM E-score (8-mer binding enrichment) (E-score (-0.5 to 0.5)); higher = stronger / more preferred TF binding
# Conditions: protein concentration: 200 nM; construct: GST-full length
# Method: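 Universal 'all 10-mer' protein binding microarrays (Agilent AMADID 015681) probed with GST-tagged S. cerevisiae TFs (full-length or DBD) made by in vitro transcription/translation (PURExpress), about 100-200 nM. Bound TF was detected with fluorescent anti-GST. Each ungapped 8-mer (which stands for itself and its reverse complement) is scored by the PBM enrichment score (E-score), a modified Wilcoxon-Mann-Whitney statistic from -0.5 to +0.5, computed with the Universal PBM Analysis Suite. Scale: above 0.35 generally sequence-specific binding.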
row,Sequence,PBM E-score
1,GGAATGTA,0.339
2,TAAGGGTA,-0.262
3,CCGACGGA,0.413
4,ACGTTTTA,-0.16
5,GATAGTGC,-0.0798
6,TACGGGAA,0.261
7,ATTACTAA,-0.0285
8,AATTAGCA,0.103
9,AGGTGTGA,-0.138
10,CAAGGAAC,0.161
11,GCGGAGCA,0.304
12,GATCCAAA,0.064
13,AGGGAAAG,-0.106
14,ATCCGGTA,0.168
15,TCCGCGCA,0.397
16,AGCGGGGA,0.0517
17,CTCGGTCA,0.00197
18,GTCTACCA,-0.252
19,CACTAAGG,-0.0887
20,CCGCCGGA,0.415
21,CCGGACGC,0.33
22,GGCTGTTA,0.0369
23,CCGGATCA,0.389
24,TAGGAAGA,-0.204
25,CGCTTCCA,-0.00125
26,ACCGGGTA,0.154

row,Sequence,PBM E-score
1,TCGCTTCA,-0.114
2,CTCGGAAA,0.372
3,CTTTTTTA,-0.0672
4,CTTTCCCC,0.117
5,CAGCCGGG,0.229
6,CCTCGAAA,-0.114
7,TTCGGAAA,0.391
8,ACGCCGGA,0.289
9,GTAACGCA,0.0163
10,ACTAGAAA,-0.213
11,GTACGGTA,0.0177
12,GGGGGAAC,-0.165
13,ATACTCCA,-0.0793
14,GACACGGA,0.393
15,CGGGCGGA,0.383
16,CAAAACCG,0.00937
17,GCTAGAGC,-0.272
18,CGAAAGCC,-0.105
19,CGCGGCAA,0.341
20,TGCCGAAA,0.118
21,CGGTACCA,0.0596
22,GGTGCACC,-0.0384
23,CCGGGTCG,0.378
24,CGCCGGCA,0.339
25,CCGGGTGA,0.404
26,GCGGACCA,0.366

row,Sequence,PBM E-score
1,GAACGGAC,0.259
2,GAAGGAAC,0.0934
3,CCGCTAGG,0.0934
4,GACCCGGC,0.294
5,GCTTCCTA,-0.205
6,CCTCCGCC,0.169
7,ACCACGGG,0.205
8,CCTTTTAG,-0.291
9,AAACATGT,0.00604
10,AGAGAGTC,-0.249
11,CGCGGTGC,0.172
12,CGGAACGA,0.464
13,GCTCCGCA,0.178
14,CGGAAGAA,0.378
15,CTCCGTTC,0.367
16,CGGATTCC,0.454
17,GCGCCCCC,-0.146
18,ATGATGGC,0.0224
19,ACCAGGCG,-0.0145
20,CACAGAGG,-0.0837
21,ATCCCGAA,0.308
22,GGCCGAAA,0.199
23,AGCTCTGC,-0.217
24,CGTGATTA,0.0343
25,AGGAAGAG,-0.0084
26,CAGCATGG,-0.00655

row,Sequence,PBM E-score
1,AGATTCAT,-0.0927
2,ACTGGAAC,0.0779
3,ACGGTAAA,0.0442
4,AGGGAACC,-0.00025
5,CAACTTCC,0.225
6,ATGTGGTA,-0.0392
7,CGGATCAC,0.391
8,CCGGGATC,0.453
9,CCCCGGCG,0.162
10,AAACCATT,-0.226
11,CTTGCGGA,0.137
12,GCGCGGCC,0.219
13,ACGGGTTC,0.202
14,CAACGGAC,0.261
15,ACGGAATG,0.432
16,ACCGCGCT,0.139
17,ACTCCGGG,0.369
18,TAGCCGCA,-0.0883
19,ACTATCAC,-0.18
20,CATTCTCC,-0.105
21,CGGAATAG,0.418
22,AGGGAAGA,-0.238
23,CACGGGCC,0.196
24,CTGTCGCC,0.0223
25,ATCGGAAT,0.43
26,CACTCGCG,0.0224

row,Sequence,PBM E-score
1,CACGGAGC,0.374
2,CGGCTCGA,0.174
3,AATTCCAT,0.156
4,GCGAGAGA,-0.148
5,ACCGGAGC,0.356
6,TCCGGTAA,0.307
7,GGCCGATA,0.0764
8,CGATCGGA,0.196
9,GCGCGGTA,0.28
10,AATCCCGT,0.409
11,CGGGCGTC,0.193
12,CCTATGGA,-0.127
13,CAGAACCG,0.116
14,AGGAACTC,0.0544
15,ACCGGGCG,0.0259
16,GGCAGAAC,0.123
17,ACGAATAT,0.0203
18,AGCGGGAC,0.185
19,GCGGGCAC,0.216
20,AATTTCCT,0.0149
21,GCGGAACA,0.474
22,AGCAACCT,-0.0661
23,AACGTCAA,-0.146
24,AGCTTCGA,-0.102
25,ATCCCGTC,0.311
26,AGTTCCCC,0.0744

row,Sequence,PBM E-score
1,ACCCATCA,-0.129
2,CCGGCAGA,0.229
3,CCCGGAGA,0.387
4,GTCGGAAA,0.416
5,ATGTCCGA,0.207
6,CGGATCAG,0.334
7,CAGGCACA,-0.171
8,CCGGCTTC,0.322
9,CCCATCCC,0.133
10,ACCCGGGA,0.448
11,CCCGCTCG,0.133
12,ACATCTCG,-0.111
13,AAGGCATC,-0.216
14,CGCGGCGA,0.374
15,ACCTCCGT,0.204
16,TAGTTGGA,-0.0882
17,CGGCGTAA,-0.0269
18,CAGCCGGC,0.324
19,CTCCATAA,-0.273
20,GTCCGGAC,0.481
21,ACTCCGAC,0.255
22,ATTCCAGC,0.0377
23,GGCGGAAA,0.361
24,CATGCCGA,0.248
25,GGCCCGGA,0.336
26,AGCTAGTC,-0.0629

row,Sequence,PBM E-score
1,GTTCCCCA,-0.173
2,ACATCCCC,0.245
3,CCGGGGTC,0.327
4,ACTTTCCC,0.0862
5,GCCGGGGA,0.2
6,GAAACGAA,0.0452
7,CCTCTAAC,-0.199
8,CGTCCGTA,0.176
9,AGGGAATG,-0.0936
10,GAGGTGTA,-0.13
11,ATTCCGAC,0.413
12,ACTCCAGT,-0.118
13,GCGGAGCC,0.296
14,GATTCCCC,0.0929
15,ACCGCGGA,0.488
16,ATTGTTCG,0.194
17,CGCCCGAA,0.117
18,ACAGTATC,-0.21
19,AACGGGAG,0.179
20,AATTCCGG,0.449
21,ACCGGAGT,0.234
22,ACCGGGCA,0.102
23,GCAGGGAA,0.0453
24,AATCGGAC,0.212
25,TGCCGACA,0.123
26,AAACCCGG,0.401

row,Sequence,PBM E-score
1,CCAAGCCA,-0.245
2,GTCGGATA,0.218
3,GGCTAAAC,-0.135
4,CAAGGCGA,-0.174
5,GACTAGAA,-0.203
6,CAGTCTTC,-0.147
7,CTTCCGTA,0.379
8,ACGGAAGC,0.427
9,GATCCGGC,0.369
10,ACGGGGCG,0.183
11,ACGGACGG,0.245
12,CACGGACA,0.355
13,TTGCGAAA,0.119
14,ACGGACCG,0.309
15,AGGGACCG,-0.128
16,GGCCTTCA,0.0249
17,AGAGGACA,-0.0484
18,AATCTTTC,0.13
19,ATGTCCGC,0.223
20,ATAAGGTG,-0.0163
21,AGGCCGGA,0.256
22,ATGCCGCG,0.346
23,CACCCGCC,0.332
24,CCCTCGGA,0.373
25,ATTGTTCC,0.378
26,AAATACGG,0.0148

row,Sequence,PBM E-score
1,CAGGGCTA,-0.258
2,GCACCGGA,0.377
3,GACAAACC,-0.0403
4,CCAGCAAC,-0.00856
5,CTGAACTC,-0.215
6,ATTTTGGC,0.16
7,TCACGGGA,0.203
8,AATCGGAA,0.445
9,TCTCGGAA,0.444
10,CGAGCGGA,0.359
11,ACGGCCCG,0.22
12,CTCCGCGC,0.368
13,CAGGTAAA,-0.0305
14,ATCCGTTC,0.322
15,CCTAGATC,-0.201
16,TAAACGAA,-0.0987
17,CTCTTTCA,-0.137
18,CCCGGAAA,0.449
19,AGTCGGAC,0.117
20,AGAACGGA,0.316
21,TAATGCAA,-0.241
22,ATCCCGAC,0.331
